Sfp PPTase inh: qHTS Assay for Inhibitors of Bacillus subtilis Sfp phosphopantetheinyl transferase (PPTase). 4'-phosphopantetheinyl transferase ffp (Bacillus subtilis), Q9F4F7. Biochemical Sfp PPTase activity, qHTS. Potency, µM, actives largely listed as inhibitors. hit rate 3.5% among 310,000;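 further: the enzyme is Sfp with the accession as filed and its product quenches rhodamine fluorescence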
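Reaction rates are the 30-min fluorescence difference (ex 525, em 598 nm) in wells containing 15 nM Sfp, 5 uM rhodamine-CoA and 12.5 uM BHQ-2-YbbR at pH 7.6 with 10 mM MgCl2.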
PLK1 PBD block: qHTS for Inhibitors of PLK1-PDB (polo-like kinase 1 - polo-box domain): Primary Screen; Plk1 PBD binding of FITC phosphopeptide, fluorescence polarization; Potency, µM, actives largely listed as inhibitors; hit rate 2.8% among 360,000; AID 720504, 2013; further: series mostly up to about 57 µM; nearly all actives have a fitted effect of over 65% in size
RORgamma inh: qHTS for inhibitors of ROR gamma transcriptional activity. Nuclear receptor ROR-gamma (Mus musculus), P51450. Drosophila S2 Gal4-RORgamma UAS-luciferase reporter, 20 h. Potency, µM (highest dose often 53.6 µM), most hits filed as inhibitors. hit rate 5.4% among 310,000; further: nearly all actives have a fitted effect of over 60% in size
Target sequence (P51450 whole entry, looked up, the tested form may be a part): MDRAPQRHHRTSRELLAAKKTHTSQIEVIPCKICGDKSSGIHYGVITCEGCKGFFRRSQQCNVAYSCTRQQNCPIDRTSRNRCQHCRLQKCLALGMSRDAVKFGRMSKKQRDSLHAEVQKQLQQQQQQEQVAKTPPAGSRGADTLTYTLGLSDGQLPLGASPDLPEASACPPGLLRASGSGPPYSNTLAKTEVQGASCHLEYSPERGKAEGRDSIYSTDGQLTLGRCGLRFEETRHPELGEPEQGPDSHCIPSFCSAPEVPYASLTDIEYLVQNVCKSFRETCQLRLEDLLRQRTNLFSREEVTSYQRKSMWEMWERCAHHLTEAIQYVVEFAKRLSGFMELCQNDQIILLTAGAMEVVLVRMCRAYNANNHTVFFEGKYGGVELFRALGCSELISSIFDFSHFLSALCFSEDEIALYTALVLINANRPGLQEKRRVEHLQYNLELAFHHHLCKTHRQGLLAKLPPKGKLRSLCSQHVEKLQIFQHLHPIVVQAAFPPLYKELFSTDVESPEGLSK
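Using a luciferase readout, inhibitors were identified by reduced reporter activity in Drosophila cells coexpressing a copper-inducible Gal4–ROR gamma fusion and UAS-driven Photinus luciferase, incubated 20 hr after 700 uM copper sulfate.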
Gal4-VP16 FLuc: VP16 counterscreen qHTS for inhibitors of ROR gamma transcriptional activity; Drosophila S2 Gal4-VP16 UAS-luciferase, luminescence, 20 h; Potency, µM (series often up to 53.6 µM), actives largely listed as inhibitors; hit rate 3.5% among 310,000; AID 2546, 2010;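 further: Gal4-VP16 expression switched on by copper sulfate through the metallothionein promoter; nearly all actives have a fitted effect of over 50% in size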
ALDH1A1 inh: qHTS Assay for Inhibitors of Aldehyde Dehydrogenase 1 (ALDH1A1); Purified ALDH1A1, NADH fluorescence, propionaldehyde substrate; Potency, µM (doses to about 75.3 µM), actives largely listed as inhibitors; hit rate 7.3% among 220,000; Aldehyde dehydrogenase 1A1 (Homo sapiens), P00352; active means well fitted inhibition curve with a large enough effect, not every such curve was filed as active; inconclusive means small, poorly fitted or top-dose-only effect, or another doubt; inactive means no such curve, though single readings can be large or run the other way
Numbers stand for hits; n = inactive; u = inconclusive; x = not tested or not shown; [ ] = dose if it differs, or a comment. The list is not random: actives were taken first. Their share in the collection is about 12%. Unless noted, the call rests on the fitted dose curve; in most records, active means well fitted curve in the direction sought with a large enough effect; inconclusive means small, poorly fitted or top-dose-only effect, or another doubt; inactive means no such curve, though single readings can be large; an effect the other way counts as inactive or inconclusive.

SMILES | Sfp PPTase inh | PLK1 PBD block | RORgamma inh | Gal4-VP16 FLuc | ALDH1A1 inh
CCOC(=O)C1=C(COC(=O)C2CC(=O)N(c3ccccc3CC)C2)NC(=O)NC1C (configuration not stated) | x | n | x | x | x
CC(=O)OC[C@H]1O[C@@H](ON=C(C)C)[C@H](OC(C)=O)[C@@H](OC(C)=O)[C@H]1OC(C)=O | n | x | n[10 µM] | n[10 µM] | n[13.5 µM]
Cc1nnc(NC(=O)c2nc(S(=O)(=O)Cc3ccccc3)ncc2Cl)s1 | u | n | 7.94µM | 12.6µM | x
COc1ccc(CCc2nnc(NS(C)(=O)=O)s2)cc1 | n | u | n | n | x
CN(C(=O)c1cccc(NC(=O)Cc2cccc(NC(=O)C3CCCN(C(=O)C4CCC4)C3)c2)c1)C1CCC1 (configuration not stated) | x | n | x | x | x
COc1nccnc1NS(=O)(=O)c1ccc(NC(=S)NC(=O)c2ccc(F)c(F)c2)cc1 | n | n | n | n | u
CC1C(=O)N(Cc2cn(CC3CCCCC3)nn2)CCS(=O)(=O)N1Cc1ccc(-c2ccc(Cl)cc2)cc1 (configuration not stated) | x | n | x | x | x
CN(C)c1ccc(-c2cc(NC=O)c3ncc(-c4ccc(F)c(Cl)c4)n3c2)cc1 | x | n | x | x | x
COc1cccc(NC(=S)NCc2cccs2)c1 | n | n | 10µM | u | n
C=CCSc1nc2c(c(=O)[nH]c(=O)n2C)n1C(C)C | u | 27µM | n | n | 3.2µM
O=C(CCNC(=O)C1CCN(S(=O)(=O)c2ccc(F)cc2)CC1)Nc1ccccc1 | n | n | n | n | x
CCCCCCCCCCCCCCCCCCCCCCO | n | x | n | n | n
CN(C)CCN(C(=O)c1ccc(C(=O)c2ccccc2)cc1)c1nc2cc3c(cc2s1)OCO3 | 56µM | n | n | n | x
CCN(CC)S(=O)(=O)c1ccc(C(=O)N2CCc3ccccc32)cc1 | n | n | n | n | 5µM
COCCCn1c(SCC(=O)N2CCCC2=O)nc2ccccc2c1=O | x | n | x | x | x
O=C(Nc1sc2c(c1C(=O)c1ccccc1)CCCC2)c1cccnc1 | n | n | n | n | u
CCN(CC)C(=O)c1sc2[nH]c(=S)n(-c3ccccc3)c(=O)c2c1C | 79µM | n | n | n | u
O=C1c2cccc3c2[C@@H](CCC3)CN1[C@@H]1CN2CCC1CC2 | n | x | n | n | x
C=CCOC(=O)C1=C(C)NC(SCC(=O)Nc2nccs2)=C(C#N)C1c1cccs1 (configuration not stated) | n | 29.9µM | u | u | u
Cc1ccccc1OCC(=O)NNC(=O)CSc1nc(N)cc(N)n1 | n | 21µM | n | n | n
CN(C)c1ncc2nc(CCc3ccccc3)c(=O)n(CCc3ccccc3)c2n1 | n | x | n | n | u
Cc1ccc(-c2nn(-c3ccccc3)cc2C=O)o1 | 39.8µM | n | u | u | u
CCOC1=C2[C@H](c3ccccc3Cl)N(S(=O)(=O)c3ccc(C)cc3)C[C@H]2C(C#N)(C#N)C(C#N)(C#N)C1 | x | 26.7µM | x | x | x
COc1ccc(CC(=O)N/N=C/c2cccn2-c2ccc([N+](=O)[O-])cc2)cc1OC | 56µM | n | n | n | n
O=C(COc1ccccc1[N+](=O)[O-])Nc1ccccc1N1CCCC1 | 20µM | n | n | n | n
SMILES | Sfp PPTase inh | PLK1 PBD block | RORgamma inh | Gal4-VP16 FLuc | ALDH1A1 inh
COc1ccc(C(=O)N2CCC3(CCN(Cc4ccncc4)CC3)CC2)cc1 | n | x | n | n | n
COc1cc([C@@H]2CC=C(C(=O)O)[C@H](c3cccc(Cl)c3)N2S(=O)(=O)c2ccc(C)cc2)cc(OC)c1OC | x | n | x | x | x
O=C(COC(=O)Cn1cnc2ccccc21)Nc1cc2c(cc1Cl)C(=O)c1ccccc1C2=O | n | n | 2.8µM | u | u
CSc1nccc(N2CCN(c3ccc(F)cc3)CC2)n1 | n | n | u | 13µM | n
N=C1SCC(=O)N1c1ccccc1Cl | n | n | n | n | x
CC(C)C[C@H]1CN(CCCC[C@H]2CNC(=O)C(=O)N2CC2CCCCC2)C(=O)C(=O)N1CC1CCCCC1 | x | n | x | x | x
